Reference: PubChem BioAssay (NCATS)
“And” between values parts separate entries of the source, which are not always exact repeats. Identical values can stand only once. Results filed as inconclusive are left out. The source holds several records for some structures; these can differ, active in one and inactive in another. The source made the active and inactive calls. The call rests on the fitted dose curve; in most records, active means well fitted inhibition curve with a large enough effect; inconclusive means small, poorly fitted or top-dose-only effect; inactive means flat fitted curve, though single readings scatter.

How the values were obtained:
P94_40 = assay: qHTS profiling for inhibitors of Plasmodium falciparum proliferation (AID 504749); further: potency means the concentration at half of the fitted maximal effect; conditions: P. falciparum in erythrocytes, SYBR Green DNA, 72 h; series mostly up to 28.7 µM
In short: (§1)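 Each compound contacts P. falciparum-infected red blood cells for 72 h at 37 C; lysis buffer (Tris, EDTA, saponin, Triton X, SYBR Green I) is added and fluorescence measured next morning; values normalized to controls.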

PAD = assay: as above; conditions: P. falciparum in erythrocytes, SYBR Green DNA, 72 h; series mostly up to 28.7 µM
In short: as §1

PC15 = assay: as above; conditions: P. falciparum in erythrocytes, SYBR Green DNA, 72 h; series mostly up to 28.7 µM
In short: as §1

PC26 = assay: as above; conditions: P. falciparum in erythrocytes, SYBR Green DNA, 72 h; series mostly up to 28.7 µM
In short: as §1

PC49 = assay: as above; conditions: P. falciparum in erythrocytes, SYBR Green DNA, 72 h; series mostly up to 28.7 µM
In short: as §1

SC27B = assay: as above; conditions: P. falciparum in erythrocytes, SYBR Green DNA, 72 h; series mostly up to 28.7 µM
In short: as §1

TAB109 = assay: as above; conditions: P. falciparum in erythrocytes, SYBR Green DNA, 72 h; series mostly up to 28.7 µM
In short: as §1

TAB113 = assay: as above; conditions: P. falciparum in erythrocytes, SYBR Green DNA, 72 h; series mostly up to 28.7 µM
In short: as §1

TAB165 = assay: as above; conditions: P. falciparum in erythrocytes, SYBR Green DNA, 72 h; series mostly up to 28.7 µM
In short: as §1

W2 = assay: as above; conditions: P. falciparum in erythrocytes, SYBR Green DNA, 72 h; series mostly up to 28.7 µM
In short: as §1

CRL-7250 = normal cell line; assay: Cytotoxic Profiling of Annotated Libraries Using Quantitative High-Throughput Screening (AID 1296008); conditions: Five cell lines viability, CellTiter-Glo ATP luminescence, 48-72 h; max response: stronger effect = lower value; further: potency means the concentration at half of the fitted maximal effect; on max response: on the % scale 0 is the no-effect control and ±100 the full control effect
In short: (§2)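 Cells exposed to compounds for 48 or 72 hr at 37 degrees Celsius. Viability read as ATP-coupled luminescence with CellTiter-Glo after 10 min at room temperature.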

HEK293 = assay: as above; conditions: Five cell lines viability, CellTiter-Glo ATP luminescence, 48-72 h; max response: stronger effect = lower value
In short: as §2

HaCat [1] = assay: as above; conditions: Five cell lines viability, CellTiter-Glo ATP luminescence, 48-72 h; max response: stronger effect = lower value
In short: as §2

NIH3T3 = assay: as above; conditions: Five cell lines viability, CellTiter-Glo ATP luminescence, 48-72 h; max response: stronger effect = lower value
In short: as §2

MCC-13 = assay: qHTS assay to identify novel small-molecules to repurpose for Merkel cell carcinoma treatment (AID 1296009); conditions: MCC and control cell lines, CellTiter-Glo viability, 72 h; series mostly up to 46 µM
In short: (§3)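 Dose-response viability screen; 72 hr exposure at 37 degree celsius; CellTiter-Glo added, 10 min room temperature, luminescence read; RLUs scaled between no-cell and DMSO wells.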

MCC-26 = assay: as above; conditions: MCC and control cell lines, CellTiter-Glo viability, 72 h; series mostly up to 46 µM
In short: as §3

HACAT [2] = assay: as above; conditions: MCC and control cell lines, CellTiter-Glo viability, 72 h; at 44.8 µM (top of the series) unless noted
In short: as §3

MKL-1 = assay: as above; conditions: MCC and control cell lines, CellTiter-Glo viability, 72 h; series mostly up to 46 µM
In short: as §3

HEK293T = assay: as above; conditions: MCC and control cell lines, CellTiter-Glo viability, 72 h; at 44.8 µM (top of the series) unless noted
In short: as §3

KB-3-1 = assay: Cytotoxic Profiling of Annotated Libraries Using Quantitative High-Throughput Screening (AID 1296008); conditions: Five cell lines viability, CellTiter-Glo ATP luminescence, 48-72 h; max response: stronger effect = lower value; further: potency means the concentration at half of the fitted maximal effect; on max response: on the % scale 0 is the no-effect control and ±100 the full control effect
In short: as §2
Further: nearly all actives have a fitted effect of over 60% in size.

Nc1ncn([C@@H]2O[C@H](CO)[C@@H](O)[C@H]2O)c(=O)n1
active: Potency (CRL-7250) 7.5 µM | Potency (HEK293) 3.35 µM
inactive: Potency (P94_40) | Potency (PAD) | Potency (PC15) | Potency (PC26) | Potency (PC49) | Potency (SC27B) | Potency (TAB109) | Potency (TAB113) | Potency (TAB165) | Potency (W2) | max response (HaCat [1]) -18.5% | max response (NIH3T3) -10.9%

CC(C)[N+](C)(CCOC(=O)C1c2ccccc2Oc2ccccc21)C(C)C
inactive: Potency (PC15) | Potency (PC26) | Potency (PC49) | max response (CRL-7250) -3.69% | max response (HEK293) -1.62% | max response (HaCat [1]) -8.6% | outcome (NIH3T3) | Potency (MCC-13) | Potency (MCC-26)

CN(C)C/C=C(/c1ccc(Br)cc1)c1cccnc1
active: Potency (W2) 8.49 µM
inactive: Potency (PC15) | Potency (PC26) | Potency (PC49) | Potency (SC27B) | Potency (TAB113) | outcome (CRL-7250) | max response (HEK293) -10.5% | outcome (HaCat [1]) | outcome (NIH3T3) | outcome (HACAT [2]) | Potency (MCC-13) | Potency (MCC-26) | Potency (MKL-1)

CN=C(NC#N)NCCSCc1nc[nH]c1C
inactive: Potency (P94_40) | Potency (PAD) | Potency (PC15) | Potency (PC26) | Potency (PC49) | Potency (SC27B) | Potency (TAB109) | Potency (TAB113) | Potency (TAB165) | Potency (W2) | outcome (CRL-7250) | outcome (HEK293) | outcome (HaCat [1]) | max response (NIH3T3) -0.832% | outcome (HACAT [2]) | outcome (HEK293T) | Potency (MCC-13) | Potency (MCC-26) | Potency (MKL-1)

C(=C\c1ccccc1)/CN1CCN(C(c2ccccc2)c2ccccc2)CC1
inactive: outcome (CRL-7250) | max response (HaCat [1]) -6.19% | max response (NIH3T3) -6.19% | Potency (MCC-13) | Potency (MCC-26) | Potency (MKL-1)
active: Potency (HEK293) 15 µM

CCN(CC)CCNC(=O)c1cc(S(C)(=O)=O)ccc1OC
inactive: Potency (P94_40) | Potency (PAD) | Potency (PC15) | Potency (PC49) | Potency (SC27B) | Potency (TAB109) | Potency (TAB113) | Potency (TAB165) | max response (CRL-7250) 1.79% | max response (HEK293) -8.18% | max response (HaCat [1]) -0.825% | max response (NIH3T3) -1.98% | Potency (MCC-13) | Potency (MCC-26) | Potency (MKL-1)

COc1cc(C(=O)OCCCN2CCCN(CCCOC(=O)c3cc(OC)c(OC)c(OC)c3)CC2)cc(OC)c1OC
active: Potency (TAB109) 11.2 µM | Potency (TAB113) 11.2 µM | Potency (TAB165) 8.91 µM | Potency (W2) 3.01 µM | Potency (HEK293) 21.1 µM
inactive: max response (CRL-7250) -12.1% | max response (HaCat [1]) 3.13% | max response (KB-3-1) -1.09% | max response (NIH3T3) -3.19% | Potency (MCC-13) | Potency (MCC-26) | Potency (MKL-1)

COC(=O)[C@H]1[C@H]2C[C@@H]3c4[nH]c5cc(OC)ccc5c4CCN3C[C@H]2C[C@@H](OC(=O)c2cc(OC)c(OC)c(OC)c2)[C@@H]1OC
active: Potency (P94_40) 7.94 µM | Potency (PAD) 2 µM | Potency (PC15) 11.2 µM | Potency (PC26) 2.13 µM | Potency (PC49) 7.94 µM | Potency (SC27B) 7.08 µM | Potency (TAB109) 8.91 µM | Potency (TAB113) 5.62 µM | Potency (TAB165) 3.98 µM | Potency (W2) 3.79 µM
inactive: max response (CRL-7250) 0.615% and 0.375% | max response (HaCat [1]) -6.17% and -7.84% | max response (NIH3T3) -3.91% and -6.42% | Potency (MCC-13)

OCCN1CCN(CCCN2c3ccccc3C=Cc3ccccc32)CC1
active: Potency (P94_40) 5.01 µM | Potency (PAD) 3.55 µM | Potency (PC15) 2.24 µM | Potency (PC26) 4.78 µM | Potency (PC49) 1.41 µM | Potency (SC27B) 7.94 µM | Potency (TAB109) 7.94 µM | Potency (TAB113) 6.31 µM | Potency (TAB165) 5.62 µM | Potency (W2) 1.51 µM
inactive: outcome (CRL-7250) | outcome (HaCat [1]) | max response (KB-3-1) -12.9% | outcome (NIH3T3) | outcome (HACAT [2]) | Potency (MCC-13) | Potency (MCC-26) | Potency (MKL-1)

CCCN1C[C@H](CSC)C[C@@H]2c3cccc4[nH]cc(c34)C[C@H]21
active: Potency (SC27B) 11.2 µM | Potency (TAB109) 12.6 µM | Potency (TAB165) 14.1 µM | Potency (W2) 5.36 µM | Potency (NIH3T3) 21.1 µM
inactive: Potency (PC15) | Potency (PC49) | max response (CRL-7250) -3.21% and -8.84% | max response (HaCat [1]) 4.81% and -5.73% | max response (NIH3T3) -7.31% | Potency (MCC-13) | Potency (MCC-26) | Potency (MKL-1)

CCn1ccnc1CC1COc2ccccc2O1 (centres undefined)
inactive: Potency (P94_40) | Potency (PAD) | Potency (PC15) | Potency (PC26) | Potency (PC49) | Potency (SC27B) | Potency (TAB109) | Potency (TAB113) | Potency (TAB165) | max response (CRL-7250) -3.72% | max response (HaCat [1]) 2.89% | max response (NIH3T3) -3.18% | Potency (MCC-13) | Potency (MCC-26) | Potency (MKL-1)

CCC(=O)c1ccc2c(c1)N(CCCN(C)C)c1ccccc1S2
inactive: Potency (PC49) | Potency (SC27B) | max response (CRL-7250) -1.9% | outcome (HaCat [1]) | max response (NIH3T3) -21.3% | outcome (HACAT [2]) | Potency (MCC-13) | Potency (MCC-26)
active: Potency (W2) 3.01 µM

CN(C)CCCN1c2ccccc2Sc2ccccc21
inactive: max response (CRL-7250) 0.274% | outcome (HaCat [1]) | max response (KB-3-1) -0.491% | max response (NIH3T3) -1.44% | outcome (HACAT [2]) | Potency (MCC-13) | Potency (MCC-26) | Potency (MKL-1)
active: Potency (PC15) 2 µM | Potency (W2) 0.572 µM

CN1CCN(C2=Nc3ccccc3Oc3ccc(Cl)cc32)CC1
inactive: Potency (P94_40) | Potency (PAD) | Potency (PC15) | Potency (PC49) | Potency (SC27B) | Potency (TAB109) | Potency (TAB113) | Potency (TAB165) | outcome (CRL-7250) | max response (HaCat [1]) -5.97% | max response (KB-3-1) 6.07% | max response (NIH3T3) -11% | Potency (MCC-13) | Potency (MCC-26) | Potency (MKL-1)
